Assay outcomes deposited in PubChem by National Center for Advancing Translational Sciences (NCATS).
PLK1 PBD inh – inhibitors of human PLK1 polo-box domain binding; Potency, µM, actives largely listed as inhibitors; actives 2.8% (n = 360,000); P53350; Plk1 PBD binding of FITC phosphopeptide, fluorescence polarization; also: series mostly up to about 57 µM; nearly all actives have a fitted effect of over 65% in size
KAT2A inh – inhibitors of human GCN5L2 histone acetyltransferase. Q92830. GCN5L2 HAT assay, ThioGlo1 CoA-SH fluorescence. Potency, µM (highest dose often 58.9 µM), hits mostly inhibitors. actives 0.21% (n = 390,000)
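Compounds, pin-transferred from DMSO stocks, meet 20nM GCN5L2 for 15 min before the reaction begins with H3(1-25) peptide (75uM) and acetyl-CoA (70uM). Thiol-reactive ThioGlo1 reports CoA release over 20 min at room temperature.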
VDR inh – blocks the human vitamin D receptor; actives 0.93% (n = 400,000); VDR-SRC2-3 peptide fluorescence polarization, 2 h; Potency, µM, most hits filed as inhibitors; AID 504847
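VDR–SRC2-3 interaction, FP format. Cmpds 23 nl via pintool, brief spin, 2 h ambient incubation.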
DT40 TDP1 CPT – DT40-hTDP1 cell growth loss with CPT | chicken DT40 Tdp1-/-;hTDP1 cells + 20 nM CPT, ATP luminescence, 48 h | Potency, µM (doses to about 46.2 µM), usual class: inhibitors | actives 12% (n = 420,000) | AID 686979; also: nearly all actives have a fitted effect of over 55% in size
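Chicken DT40 Tdp1-/- cells complemented with human TDP1, 400 cells/well, exposed to compounds plus 20 nM camptothecin for at least 48 h at 37 C; viability read as ATP content by CellTiter-Glo luminescence.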
TDP1 cell noCPT – qHTS for Inhibitors of human tyrosyl-DNA phosphodiesterase 1 (TDP1): qHTS in cells in absence of CPT. DT40 Tdp1-/- hTDP1 cells, no CPT, ATP luminescence, 48 h. Potency, µM (series often up to 46.2 µM), hits mostly inhibitors. actives 15% (n = 420,000). AID 686978, 2013; also: nearly all actives have a fitted effect of over 55% in size
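DT40 Tdp1-/-;hTDP1 cells, no CPT (DMSO vehicle only), 400 cells/well; compounds pin-transferred; ≥48 hr, 37 °C; CellTiter-Glo 30 min RT dark, luminescence read.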
TDP1 block – inhibitors of human tyrosyl-DNA phosphodiesterase TDP1. Potency, µM (highest dose often 130 µM), hits mostly inhibitors. actives 0.28% (n = 350,000). Q9NUW8. recombinant TDP1, AlphaScreen DNA substrate cleavage; also: nearly all actives have a fitted effect of over 40% in size
Target sequence (Q9NUW8 whole entry, looked up): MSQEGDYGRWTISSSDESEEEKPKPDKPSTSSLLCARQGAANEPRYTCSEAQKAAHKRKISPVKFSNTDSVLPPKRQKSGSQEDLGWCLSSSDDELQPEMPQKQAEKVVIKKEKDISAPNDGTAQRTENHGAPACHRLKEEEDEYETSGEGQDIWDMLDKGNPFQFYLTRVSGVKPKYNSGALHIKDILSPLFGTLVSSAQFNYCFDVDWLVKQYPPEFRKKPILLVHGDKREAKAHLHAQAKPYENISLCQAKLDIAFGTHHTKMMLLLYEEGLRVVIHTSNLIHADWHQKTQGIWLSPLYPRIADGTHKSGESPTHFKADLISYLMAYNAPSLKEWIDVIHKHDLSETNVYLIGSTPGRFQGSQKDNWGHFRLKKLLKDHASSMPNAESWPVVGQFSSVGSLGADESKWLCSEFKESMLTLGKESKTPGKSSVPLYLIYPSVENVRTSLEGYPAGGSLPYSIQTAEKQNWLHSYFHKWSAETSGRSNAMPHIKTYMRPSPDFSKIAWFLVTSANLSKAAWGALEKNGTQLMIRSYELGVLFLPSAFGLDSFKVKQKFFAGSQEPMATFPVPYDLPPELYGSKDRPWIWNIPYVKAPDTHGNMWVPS
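Steps: enzyme plus compound, 15 min RT; add biotin/phosphotyrosine-FITC oligonucleotide (15 nM final), react 5 min; add donor/acceptor beads (10 ug/ml final), 10 min; read AlphaScreen. Tdp1 at 1 nM final.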
USP1-UAF1 confirm – blocks human USP1/UAF1 cleavage of Ub-Rhodamine. actives 50% (n = 50). Potency, µM (doses to about 56.8 µM), most hits filed as inhibitors. shares compounds with VDR inh. Ub-Rhodamine cleavage, fluorescence kinetic read
VDR confirm – inhibits human vitamin D receptor, primary hit validation; shares compounds with VDR inh; VDR-coactivator inhibition assay, qHTS confirmation; Potency, µM, most hits filed as inhibitors; actives 89% (n = 840); AID 602199
VDR FP – blocks human VDR-coactivator binding in fluorescein assay; shares compounds with VDR inh; actives 48% (n = 840); Potency, µM (series often up to 57.1 µM), most hits filed as inhibitors; VDR-coactivator binding, fluorescein fluorescence polarization
VDR bla reporter – confirmation of human vitamin D receptor inhibitors in reporter cells; shares compounds with VDR inh; VDR beta-lactamase reporter cells, FRET ratio; cells co-treated with VDR agonist LG190178; Potency, µM (highest dose often 46.1 µM), actives largely listed as inhibitors; actives 23% (n = 840); AID 602202
VDR viability – cytotoxic in counter-screen for VDR inhibitors | shares compounds with VDR inh | cytotoxicity counter-screen, cell viability, qHTS | Potency, µM (highest dose often 48.3 µM), usual class: cytotoxic | actives 18% (n = 840) | AID 602204; also: nearly all actives have a fitted effect of over 75% in size
A number is an active result; . = inactive; ? = inconclusive; / = no result given; ! = a repeat was not active; [ ] = remark or other dose. Rows were chosen to be rich in hits. Some 18% of all compounds tested hit in one or more screens of this group. Calls follow the shape of the dose curve; as a rule, active = well fitted curve in the direction sought with a large enough effect; inconclusive = small, poorly fitted or top-dose-only effect, or another doubt; inactive = no such curve, though single readings can be large; an effect the other way counts as inactive or inconclusive.

SMILES	PLK1 PBD inh	KAT2A inh	VDR inh	DT40 TDP1 CPT	TDP1 cell noCPT	TDP1 block	VDR confirm	VDR FP	VDR bla reporter	VDR viability	others
CCOC(=O)COc1ccc(/C=C/[N+](=O)[O-])c(OCC(=O)OCC)c1	?	.	13µM	12µM	21µM	.	6.7	?	?	13µM
N#CC1=C(N)Oc2cc(N)ccc2C1c1ccccc1Cl (stereo unspecified)	.	.	.	?	?	/	/	/	/	/
O=C(CC[C@H]1O[C@@H](n2ccc(=O)[nH]c2=O)[C@H](O)[C@@H]1O)N[C@H](Cc1ccccc1)C(=O)NCC1CCCO1 (stereo partly specified)	.	/	/	.	.	/	/	/	/	/
CCCCC1C(=O)N(c2ccccc2)N(c2ccc(O)cc2)C1=O (stereo unspecified)	24µM	.	11µM!	1µM	0.58µM	.	?	14µM	6.5µM	21µM
C/C(=N\NC(=O)c1cccc2ccccc12)c1cccs1	.	.	.	.	.	.	/	/	/	/
Cc1ccc(N2NC(=O)/C(=C\c3cc4c(cc3[N+](=O)[O-])OCO4)C2=O)cc1C	9.47µM	.	50.1µM	?	?	.	11.9	?	?	.
CCc1ccc(-c2csc(-c3cc4cc(Br)ccc4oc3=O)n2)cc1	/	.	.	.	.	.	/	/	/	/
CCOC(=O)c1sc(NC(=O)C(C)C)c(C#N)c1C	3µM	.	28µM	?	?	.	3.8	?	.	.
N#Cc1cnn(-c2cccc(Cl)c2)c1-n1cccc1	.	?	.	.	.	.	/	/	/	/
COc1cc(/C=C/C(=O)c2cccc([N+](=O)[O-])c2)cc(OC)c1OC	?	.	?	5.8µM	5.2µM	.	2.2	2.5µM	?	?
O=C(/C=C/c1ccccc1F)c1cccc([N+](=O)[O-])c1	?	.	13µM	?	21µM	.	2.5	1.6µM	26µM	.
O=C(C1CCN(S(=O)(=O)Cc2ccccc2)CC1)N1CCN(c2ccccc2F)CC1	/	.	.	?	.	.	/	/	/	/
COc1cccc(CCc2nnc(N)s2)c1	?	.	.	.	.	/	/	/	/	/
COc1ccccc1CCc1nc2ccccc2n1C1CCN(C(=O)c2cn3ccsc3n2)CC1	/	/	/	.[9.04 µM]	.	/	/	/	/	/
CCC(C)(C)n1nnnc1C(c1ccc(O)c(OC)c1)N1CCc2ccccc2C1 (stereo unspecified)	27µM	.	?	7.3µM	13µM	.	11	28µM	.	.
COc1cccc(NC(=O)C(=O)NCC2CCCN2S(=O)(=O)c2cccs2)c1 (stereo unspecified)	.	/	/	.	.	/	/	/	/	/
Cc1sc2c(c1C)C(=O)NC(c1ccccc1F)N2 (stereo unspecified)	2.12µM	.	31.6µM	?	?	.	6.7	?	.	.
O=C(CN(C(=O)CCC(=O)Nc1nccs1)c1ccc(F)cc1)NCc1ccccc1	.	.	.	.	?	/	/	/	/	/
N#C/C(=C/c1ccc(Oc2ccc([N+](=O)[O-])cn2)cc1)C(=O)N1CCOCC1	.	.	?	?	.	.	/	/	/	/
CC1(C)CC2C1CCC1(C)OC2(C)CCC1O (stereo unspecified)	/	.	.	.	.	.	/	/	/	/
Cc1ccc(C(C2=C(O)CC(C)(C)CC2=O)C2C(=O)CC(C)(C)CC2=O)s1 (stereo unspecified)	4.74µM	.	50.1µM	.	.	.	10.6	7.94µM	.	?
COc1ccc(/C=C/C(=O)c2ccc(C)c([N+](=O)[O-])c2)cc1O	.	.	35µM	?	13µM	.	11	7.9µM	?	?
COc1ccc(CC2=CC(=O)c3ccccc3C2=O)cc1	?	.	20µM	1.84µM	2.06µM	/	4.23	3.16µM	?	16.4µM
COC(=O)c1ccc(CN(Cc2ccc(OC)c(OC)c2)S(=O)(=O)c2ccc(F)c(C(=O)Nc3cc(C)ccc3C)c2)cc1	/	.	.	?	?	.	/	/	/	/
COCCn1cnc2c1-c1ccc(OC)c(c1)OC/C=C\COc1cccc-2c1	/	/	.	/	/	.	/	/	/	/
SMILES	PLK1 PBD inh	KAT2A inh	VDR inh	DT40 TDP1 CPT	TDP1 cell noCPT	TDP1 block	VDR confirm	VDR FP	VDR bla reporter	VDR viability	others
Cc1cc(-c2ccc(C)c(S(=O)(=O)NC3CCCCC3)c2)on1	/	.	.	?	?	.	/	/	/	/
Fc1cccc(F)c1/C=C/c1ccc2ccccc2n1	.	.	.	?	?	/	/	/	/	/
O=C(/C=C/c1cccnc1)c1ccc([N+](=O)[O-])cc1	.	.	?	.	?	.	7.94	8.91µM	?	?
COc1ccccc1/C=C1\CCCC2=C1Nc1nnnn1C2c1ccccc1OC (stereo unspecified)	?	.	?	11.6µM	11.6µM	.	?	?	?	.
Cc1ccc(NC(=O)COC(=O)c2nn(C)c(=O)c3ccccc23)cc1F	.	.	.	.	.	.	/	/	/	/
Cc1cc(S(=O)(=O)c2ccc([N+](=O)[O-])cn2)ccc1Br	?	/	?	0.33µM	0.33µM	/	2.2	2.5µM	7.3µM	?
CCOc1ccc(/C=C/[N+](=O)[O-])c2ccccc12	3.4µM	?	20µM	2.9µM	2.9µM	.	6.7	?	?	?
CC1C/C(=C/c2ccncc2)C(=O)/C(=C/c2ccncc2)C1 (stereo unspecified)	.	.	22.4µM	0.651µM	0.581µM	.	6.7	3.55µM	5.17µM	20.6µM
CC(N=Cc1cccc(O)c1O)c1ccccc1 (stereo unspecified)	?	.	50µM	?	?	?	20	10µM	12µM	.
O=C(O)c1ccc(C=C(c2nc3ccccc3s2)c2nc3ccccc3s2)cc1	30µM	.	?	?	.	.	13	16µM	23µM	.
